High-throughput results (PubChem BioAssay)
G9a inh: G9a (human) methyltransferase inhibition. G9a H3K9 monomethylation, AlphaScreen, 2 h. Potency, µM (highest dose often 102 µM), hits mostly inhibitors. 350,000 tested, 8.8% active; note: nearly all actives have a fitted effect of over 75% in size
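Using a bead-based AlphaScreen, monomethylated H3K9 product from 2 h room-temperature reactions (G9a 20 nM, peptide 500 nM, SAM 20 uM) was detected with 0.5 ug/mL rabbit anti-H3K9me1 antibody.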
HP1b chromo inh: HP1-beta chromodomain-methylated histone interaction inhibition; P83916; AlphaScreen HP1-beta / biotin-H3K9me3 peptide binding; Potency, µM (top dose mostly 114 µM), most hits filed as inhibitors; 390,000 tested, 0.56% active; AID 540317; note: nearly all actives have a fitted effect of over 70% in size
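Compound inhibition of the preformed complex between 50 nM HP1-beta and 50 nM biotinylated H3K9me3 peptide was read by AlphaScreen. Buffer was PBS pH 7.4 with 0.01% Tween-20. Incubations ran 30 min at room temperature, with 10 ug/mL donor/acceptor beads.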
BAZ2B block: BAZ2B (human) inhibition. AlphaScreen BAZ2B-H3K14Ac peptide displacement. Potency, µM (titrated, usually from 114 µM), actives largely listed as inhibitors. 360,000 tested, 4.4% active. AID 504333; note: nearly all actives have a fitted effect of over 60% in size
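BAZ2B 50 nM plus b-H3(5-23)K14Ac 50 nM, PBS pH 7.4/0.01% Tween-20, 30 min RT; compound added (max 110 uM), 30 min RT; streptavidin donor/Ni-chelate acceptor beads 10 ug/mL final, 20 min dark; AlphaScreen read.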
GLS inh: inhibitors of human glutaminase (GLS); GLS enzymatic activity, qHTS titration; AID 624170; 410,000 tested, 0.21% active; Potency, µM (titrated, usually from 45.5 µM), actives largely listed as inhibitors; O94925
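Glutamate formation by hKGA was monitored fluorometrically using coupled glutamate oxidase, HRP and Amplex Red. Substrate was added as 1 mM L-glutamine solution; incubation was 30 min at RT after an initial read.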
JMJD2A Tudor inh: inhibitors of human JMJD2A Tudor domain | AlphaScreen JMJD2A-Tudor / H3K4me3 peptide binding | Potency, µM (titrated, usually from 114 µM), hits mostly inhibitors | 390,000 tested, 4.4% active; note: nearly all actives have a fitted effect of over 50% in size
Target sequence (O75164 whole entry, looked up, the tested form may be a part): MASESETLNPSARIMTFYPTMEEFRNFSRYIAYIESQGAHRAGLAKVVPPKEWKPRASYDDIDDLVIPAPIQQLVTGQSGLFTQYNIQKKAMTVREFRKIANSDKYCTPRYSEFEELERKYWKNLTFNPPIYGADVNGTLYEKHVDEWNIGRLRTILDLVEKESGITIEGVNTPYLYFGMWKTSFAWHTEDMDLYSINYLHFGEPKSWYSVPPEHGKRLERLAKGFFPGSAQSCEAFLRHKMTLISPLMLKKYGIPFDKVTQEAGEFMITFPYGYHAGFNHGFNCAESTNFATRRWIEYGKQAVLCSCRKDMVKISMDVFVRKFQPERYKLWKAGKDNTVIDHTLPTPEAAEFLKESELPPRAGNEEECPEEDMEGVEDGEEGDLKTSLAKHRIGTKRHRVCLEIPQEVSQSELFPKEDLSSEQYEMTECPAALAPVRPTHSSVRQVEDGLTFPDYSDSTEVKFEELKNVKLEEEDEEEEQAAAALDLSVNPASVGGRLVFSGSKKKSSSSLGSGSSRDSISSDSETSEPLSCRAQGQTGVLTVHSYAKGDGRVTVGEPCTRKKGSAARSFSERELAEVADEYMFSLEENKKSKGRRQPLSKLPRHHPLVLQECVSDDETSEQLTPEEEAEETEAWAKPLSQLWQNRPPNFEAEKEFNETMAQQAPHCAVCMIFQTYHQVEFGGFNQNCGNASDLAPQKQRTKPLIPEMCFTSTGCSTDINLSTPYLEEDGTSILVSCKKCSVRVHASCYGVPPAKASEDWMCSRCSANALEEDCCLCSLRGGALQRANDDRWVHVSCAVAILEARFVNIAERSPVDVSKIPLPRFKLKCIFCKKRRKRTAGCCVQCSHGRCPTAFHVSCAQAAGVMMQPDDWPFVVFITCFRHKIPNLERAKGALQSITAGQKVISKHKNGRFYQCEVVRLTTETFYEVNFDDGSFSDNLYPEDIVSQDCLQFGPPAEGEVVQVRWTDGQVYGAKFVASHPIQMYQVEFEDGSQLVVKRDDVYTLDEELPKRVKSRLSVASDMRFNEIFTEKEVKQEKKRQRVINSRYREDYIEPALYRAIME
Hits are given with their value; 0 = inactive; ? = inconclusive; - = no result shown; [ ] = another dose, or the depositor's remark. Sampled rows, rich in hits. Any-hit rate of the full collection: about 10%. Calls come from the whole dose curve; as a rule, active = well fitted curve in the direction sought with a large enough effect; inconclusive = small, poorly fitted or top-dose-only effect, or another doubt; inactive = no such curve, though single readings can be large; an effect the other way counts as inactive or inconclusive.

SMILES | G9a inh | HP1b chromo inh | BAZ2B block | GLS inh | JMJD2A Tudor inh
CCOC(=O)c1cc(S(=O)(=O)NCc2cccc(Cl)c2)[nH]n1 | 3.55µM | 0 | 50.1µM | 0 | 0
COc1ccc(C2=CSC3=C(C(=O)c4cccc(S(=O)(=O)N(C)C)c4)CCN23)cc1 | 8.9µM | 0 | 0 | 0 | ?
CCCN1CCCc2cc(CN(CCCN3CCOCC3)C(=O)Nc3ccc(Cl)c(Cl)c3)ccc21 | 11µM | ? | 11µM | 0 | 13µM
CC(=O)Nc1ccc(OCc2cccc(C3Nc4ccccc4C(=O)N3Cc3ccco3)c2)cc1 (centres undefined) | - | - | - | - | 89µM
Cc1ccc(C(=O)NC(=S)Nc2c(C)ccc3nsnc23)cc1 | 11.2µM | 0 | 0 | 0 | 0
COCCCNCCCCOc1ccc(OCc2ccccc2)cc1 | - | ? | 44.7µM | 0 | 20µM
CCOC(=O)C1CCCN(C(=O)CSc2ccccc2)C1 (centres undefined) | 0 | 0 | 0 | 0 | 0
O=C(/C=C/c1ccccc1)NCc1ccco1 | ? | 0 | 0 | 0 | 0
COc1ccc(/C=C/C(=O)NCC(=O)N2CCC(N(C)CCN3CCOCC3)CC2)cc1OC | 7.9µM | ? | 50µM | 0 | ?
CNc1nc(C23CC4CC(CC(C4)C2)C3)cs1 | 32µM | 0 | 0 | 0 | 0
Cc1ccc(C2NCCS2)cc1 (centres undefined) | 45µM | 0 | 0 | 0 | 0
COCCNC(=S)N(CCO)Cc1cc2cc3c(cc2[nH]c1=O)OCO3 | ? | 0 | 0 | 0 | 0
Cc1ccc(C)c(OCCCn2c(-c3ccc(Cl)cc3)nc3ccccc3c2=O)c1 | ? | 0 | 0 | 0 | 0
Fc1ccc(-c2csc(Nc3ccccn3)n2)cc1 | 79µM | 0 | 0 | 0 | 0
O=C(CCCn1c(=S)[nH]c2cc3c(cc2c1=O)OCO3)N1CCN(C2CCCCC2)CC1 | ? | 0 | 0 | 0 | 79.4µM
OCCNCc1cccc2ccccc12 | 0 | 0 | 0 | 0 | 0
Cc1ccc(NC(=O)CN(C)C(=O)c2ccc(Cl)c([N+](=O)[O-])c2)cc1 | 22µM | 0 | 0 | 0 | 0
CCC(=O)Nc1ccc2c(c1)nc1n2CCN(CCOC)C1 | 32µM | 0 | 0 | 0 | 0
O=C(Nc1cccc(C(F)(F)F)c1)c1scc2c1OCCO2 | 0 | 0 | 0 | 0 | 50µM
CCOC(=O)c1[nH]c2ccccc2c1NC(=O)CC(C)(C)C | 50µM | 0 | 0 | 0 | 0
COc1ccc(CN2CCC(n3nccc3NC(=O)C3CCCC3)CC2)c(OC)c1 | - | 0 | 0 | 0 | 0
C[C@@H]1CN([C@@H](C)CO)C(=O)CCCn2nncc2CO[C@H]1CN(C)S(=O)(=O)c1cccs1 | - | - | - | 0 | -
Nc1ccccc1-c1n[nH]c(=S)s1 | 0.631µM | ? | ? | 0 | 28.2µM
COc1cccc(CN2CCc3nc(Nc4ccc5c(c4)OCCO5)ncc3C2)c1OC | ? | ? | 35.5µM | 0 | 56.2µM
CC(=O)C1=C(C)NC(SCc2ccc(C#N)cc2)=C(C#N)C1c1ccco1 (centres undefined) | ? | 0 | 0 | 0 | 20µM
SMILES | G9a inh | HP1b chromo inh | BAZ2B block | GLS inh | JMJD2A Tudor inh
Cc1ccc2c(c1)sc(-c1ccc(N(C)C)cc1)[n+]2C | 50.1µM | 0 | 0 | 0 | 0
O=C(CSc1ncnc2c1nnn2Cc1ccccc1F)NCC1CCCO1 (centres undefined) | 0 | 0 | 0 | 0 | 0
CC(C)OC(=O)c1ccc(NC(=O)c2ccccc2)cc1 | 0 | 0 | 0 | 0 | 0
CCOC(=O)CSc1nnc(Cc2ccccc2)n1Cc1ccco1 | ? | 0 | 0 | 0 | 0
Oc1ccc(-c2nc3ccccc3nc2-c2ccccc2)cc1 | 0 | 0 | 0 | 0 | 0
CCOC(=O)CC1Sc2ccccc2NC1=O (centres undefined) | 10µM | 0 | 0 | 0 | 0
CCCSc1nc(N)nc2c1ncn2C1OC(CO)C(O)C1O (centres undefined) | - | 0 | - | 0 | 0
CCOc1ccc(-n2cc(-c3ccc(OC)c(OC)c3)[nH]c2=S)cc1 | 2.51µM | ? | - | 0 | 11.2µM
COc1ccc(CN(CCCN2CCOCC2)C(=O)Nc2cccc(Cl)c2)cc1OC | 0 | 0 | 0 | 0 | 0
CCOC(=O)c1c2c3c(cccc3n(C)c1=O)C(=O)c1ccccc1-2 | 0[0.501 µM] | 0 | ? | 0 | ?
CCCOc1ccc(Cc2nn3c(=O)/c(=C/c4ccco4)sc3nc2=O)cc1 | ? | 0 | 0 | 0 | 56µM
COc1ccc(S(=O)(=O)NCc2ccccn2)cc1NC(=O)c1ccccc1 | 0 | 0 | 0 | 0 | 0
Cc1ccc(S(=O)(=O)N2Cc3ccccc3CC2C(=O)NC(C)(C)C)cc1 (centres undefined) | 0 | 0 | 0 | 0 | 0
CCc1ccc(C(=O)NNc2cc(Cl)ccc2Cl)cc1 | 0 | 0 | 0 | 0 | 0
C=CCNC(=O)c1sc(=S)n(-c2ccc(C(=O)OCC)cc2)c1N | 3.16µM | ? | ? | 0 | ?
CN1CCN(CC(=O)Nc2nc(-c3c[nH]c4ccccc34)cs2)CC1 | ? | 0 | ? | 0 | 0
O=C(/C=C/c1ccc([N+](=O)[O-])cc1)N1CCN(S(=O)(=O)c2cccs2)CC1 | 50µM | 0 | 0 | 0 | 0
O=C(O)C1NCCc2ccccc21 (centres undefined) | 40µM | 0 | ? | 0 | ?
CN1CCN(c2oc(-c3ccc(OCc4ccc(Cl)cc4)cc3)nc2C#N)CC1 | - | 0 | - | - | 0
COc1ccc(CNC(=O)CCS(=O)(=O)c2ccc(Br)cc2)cc1 | 44.7µM | ? | 50.1µM | 0 | ?
COc1ccc(NCc2cc3cc(OC)ccc3[nH]c2=O)cc1 | ? | ? | 0 | 0 | ?
CC[C@H](C)Cc1cn([C@@H](CCCCNC(=O)OC(C)(C)C)C(=O)NCCCCCCCCCCC(=O)N2CCN(C(=O)OC(C)(C)C)CC2)nn1 | 0[2.33 µM] | 0 | 0 | 0 | 0
S=C(Nc1ccc(Cl)cc1)c1nc2ccccc2s1 | ? | ? | ? | 0 | ?
CCn1cc2nc(SCC(=O)Nc3ccccc3C(F)(F)F)n(Cc3ccc(C)cc3)c(=O)c2n1 | ? | 0 | ? | 0 | 0
O=C(CCNC(=O)c1ccc([N+](=O)[O-])cc1)NCc1ccco1 | 0[12.7 µM] | 0 | 0 | 0 | 0
CCOC(=O)c1oc2c(O)c(O)ccc2c(=O)c1-c1nncn1-c1ccccc1 | 3.2µM | 0 | ? | 0 | ?
COc1ccc(NS(=O)(=O)c2ccc(N/N=C/c3ccc(N4CCOCC4)cc3)c([N+](=O)[O-])c2)cc1 | 0 | 0 | ? | 0 | 0
CC1(C)OC(=O)C2(Cc3ccccc3N3CCCC32)C(=O)O1 (centres undefined) | - | 0 | - | - | ?
